Molecules are shown by their SMILES. Potency and affinity values are given separately.

The subject of test [1] is Klebsiella pneumoniae. Conditions: Concentration 32 ug.mL-1; ASSAY_TEST Inhibition of Bacterial Growth; detection method Absorption (OD600); MEDIA CAMHB; plate type 384well; NBS; CORNING #3640; time 18 hr.
The test system of test [2] is Candida albicans. Conditions: 32 ug/mL.
For test [3], the system named is Cryptococcus neoformans. To be noted: Concentration 32 ug.mL-1; ASSAY_TEST Inhibition of Fungal Growth; detection method Resazurin; Absorption (OD600-OD570); plate type 384well; NBS; CORNING #3640. (Alamar Blue is a resazurin reagent that responds to reducing activity.)

Turning to `Cn1cc(NC(=O)c2cc(NC(=O)c3ccc(/C=C/c4cccc(F)c4)cc3)cn2C)cc1C(=O)NCCN1CCOCC1.O=C(O)C(F)(F)F`, the values for the Inhibition in test [1] and in test [2] were -2.66% and 24.2%, respectively.
`CC(C)CCc1sc(NC(=O)c2cc(NC(=O)c3cc(NC(=O)c4ccc(C(=O)O)cc4)cn3C)cn2C)nc1C(=O)NCCCN(C)C.O=C(O)C(F)(F)F`: the Inhibition (in general, the drop in the measured response relative to a control, in per cent) in test [1] is -0.94%; in test [2] it was 8.07%; in test [3], -119.21%.
For `COC(=O)CCC(=O)Nc1cc(C(=O)Nc2cc(C(=O)NCCCN(C)C)n(C)c2)n(C)c1.O=C(O)C(F)(F)F` the same measures were -5.32%, 0.6% and -50.28%.
The corresponding values for `Cc1ncc(Cn2cc(CCCN)nn2)c(N)n1.Cl` are -8.29%, 3.42% and -41.75%.
Consider `Cc1ncc(CNc2cccc(F)c2)c(N)n1`, for which the values for the Inhibition in test [1], in test [2] and in test [3] were 9.56%, 1.91% and -50.34%, respectively.
For `CN(C)CCCNC(=O)c1cc(NC(=O)c2cc(NC(=O)CCC(=O)O)cn2C)cn1C.O=C(O)C(F)(F)F` the same measures were 6.24%, 0.85% and -54.8%.
The corresponding values for `Cn1cc(NC(=O)c2cc(NC(=O)c3sc(N)nc3C(F)(F)F)cn2C)cc1C(=O)NCCN1CCOCC1.O=C(O)C(F)(F)F` are -3.11%, 1.1% and -112.77%.
For `COc1ccc(CC(=O)Nc2cc(C(=O)Nc3cc(C(=O)Nc4cn(CCCN(C)C)cn4)n(C)c3)n(C)c2)cc1.O=C(O)C(F)(F)F` the same measures were 2.03%, 1.27% and -97.5%.
As to `Cc1ncc(Cn2cc(CCCO)nn2)c(N)n1`, the Inhibition was -1.34% in test [1], 0.26% in test [2] and -29.76% in test [3].
Regarding `COc1cccc(C(=N)Nc2cc(C(=O)Nc3cc(C(=O)NCCC(=N)N)n(C)c3)n(C)c2)c1.O=C(O)C(F)(F)F.O=C(O)C(F)(F)F`, the Inhibition in test [1] amounted to 100.7%; in test [2] it was 39.3%; in test [3], 101.54%.
For `COC(=O)CCC(=O)Nc1cc(C(=O)Nc2cc(C(=O)NCCC(=N)N)n(C)c2)n(C)c1.O=C(O)C(F)(F)F` the same measures were 5.44%, 2.68% and -68.45%.
Turning to `CCOC(=O)c1cc(NC(=O)c2cc(NC(=O)c3nc(N)sc3CCC(C)C)cn2C)cn1C`, the values for the Inhibition in test [1], in test [2] and in test [3] were 9.93%, 2.98% and -84.96%, respectively.
For `CCOC(=O)c1cc(NC(=O)c2cc(NC(=O)c3sc(N)nc3C(F)(F)F)cn2C)cn1C` the same measures were 7.86%, 4.58% and -88.19%.
The corresponding values for `CN(C)CCCNC(=O)c1cc(NC(=O)c2cc(NC(=O)c3cc4ccccc4cn3)cn2C)cn1C.O=C(O)C(F)(F)F` are 12.4%, 3.58% and -81.77%.
The corresponding values for `CCOC(=O)CCC(NC(=O)c1ccc(NCc2cn(Cc3cnc(C)nc3N)nn2)cc1)C(=O)OCC` (configuration not stated) are -10.59%, 5.67% and -67.67%.
For `CC(=O)N(C(C)=O)c1cc(C(=O)Nc2cc(C(=O)NCCC(=N)N)n(C)c2)n(C)c1.O=C(O)C(F)(F)F`, the Inhibition in test [1] stood at 5.82%; in test [2], 3.85%; in test [3] it was 87.54%.
For `COc1ccc(/C=C(/C(=O)Nc2cc(C(=O)Nc3cc(C(=O)NCCCN(C)C)n(C)c3)n(C)c2)c2ccc(OC)cc2)cc1.O=C(O)C(F)(F)F` the same measures were 4.2%, 1.83% and -5.3%.
Turning to `CCOC(=O)c1cc(NC(=O)c2cc(NC(=O)c3nc(N)sc3C(C)C)cn2C)cn1C`, the values for the Inhibition in test [1], in test [2] and in test [3] were 11.43%, 4.33% and -54.98%, respectively.
For `CC(C)c1sc(N)nc1C(=O)Nc1cc(C(=O)NCCN2CCOCC2)n(C)c1.O=C(O)C(F)(F)F` the same measures were 8.18%, 3.26% and -97.94%.
The corresponding values for `COC(=O)CCC(=O)Nc1cc(C(=O)Nc2cc(C(=O)NCCN3CCOCC3)n(C)c2)n(C)c1.O=C(O)C(F)(F)F` are 8.45%, 1.41% and -63.38%.
On to `CN(C)CCCNC(=O)c1cc(NC(=O)c2cc(NC(=O)c3ccc(C(=O)O)cc3)cn2C)cn1C.O=C(O)C(F)(F)F`, for which the Inhibition in test [1] was 8.35%; in test [2] it was 15.6%; in test [3], -106.52%.
For `Cc1ncc(CNc2ccc(C(F)(F)F)cc2)c(N)n1` the same measures were 1.98%, 0.52% and -31.34%.
As for `CC(C)CCc1sc(NC(=O)c2cc(NC(=O)c3cc(NC(=O)CCC(=O)O)cn3C)cn2C)nc1C(=O)NCCCN(C)C.O=C(O)C(F)(F)F`, the figures for the Inhibition in test [1], in test [2] and in test [3] were 2.15%, 2.8% and -103.67%, respectively.
With `COc1cccc(C(=N)Nc2cc(C(=O)Nc3cc(C(=O)Nc4cn(CCCN(C)C)cn4)n(C)c3)n(C)c2)c1.O=C(O)C(F)(F)F.O=C(O)C(F)(F)F`, the Inhibition in test [1] is 25.01%; in test [2] it was 0.2%; in test [3] it was -90.24%.
For `CC(C)c1sc(NC(=O)c2cc(NC(=O)c3cc(NC(=O)c4cnc(Cl)c(Cl)c4)cn3C)cn2C)nc1C(=O)NCCCN(C)C.O=C(O)C(F)(F)F` the same measures were -2.83%, 7.37% and 12.34%.
For `COCCOC1CCN(C(=O)c2cc(NC(=O)c3cc(NC(=O)c4ccc(/C=C/c5ccc(OC)cc5)cc4)cn3C)cn2C)CC1.O=S(=O)(O)O` the same measures were 1.91%, 3.1% and 97.19%.

These data come from ChEMBL document CHEMBL4513139, “CO-ADD screening of University of Strathclyde (UK) compounds”.
